What all share (test): DAPPL (digital affinity profiling via proximity ligation, sequencing); 10 mM Tris-HCl pH 7.5, 50 mM NaCl, 1 mM DTT, 4% glycerol, room temperature, 30 min; GST-TFs on glutathione beads, 16-mer random dsDNA library, 0.1% formaldehyde crosslink after washing; high values mean tight binding
What all share (settings): protein: recombinant; tags: N-terminal GST; dsDNA, one strand shown

Assay [1] has as its target T1, ERF (Homo sapiens, UniProt P50548 1-548).
T1 sequence: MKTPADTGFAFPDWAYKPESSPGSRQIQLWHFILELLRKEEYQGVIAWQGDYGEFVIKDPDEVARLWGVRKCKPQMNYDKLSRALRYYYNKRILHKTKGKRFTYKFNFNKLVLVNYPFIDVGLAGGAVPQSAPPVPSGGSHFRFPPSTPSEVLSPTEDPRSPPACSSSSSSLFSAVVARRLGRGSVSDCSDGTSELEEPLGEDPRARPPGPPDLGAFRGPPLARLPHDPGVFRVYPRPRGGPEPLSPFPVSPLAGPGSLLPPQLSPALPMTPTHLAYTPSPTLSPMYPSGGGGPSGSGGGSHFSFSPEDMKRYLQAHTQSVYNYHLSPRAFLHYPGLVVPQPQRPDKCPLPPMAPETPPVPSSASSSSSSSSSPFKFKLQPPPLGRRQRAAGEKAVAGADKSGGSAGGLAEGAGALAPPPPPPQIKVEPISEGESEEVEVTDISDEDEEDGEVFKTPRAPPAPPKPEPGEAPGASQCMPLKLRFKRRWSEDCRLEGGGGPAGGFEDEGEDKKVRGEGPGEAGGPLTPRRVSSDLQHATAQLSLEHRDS
The essentials:
(§1)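 Each value of binding signal is a hexamer's read frequency for a factor divided by the same hexamer's frequency in the tag-only sample. Barcoded, bead-captured GST fusions of human transcription factors made in yeast were pooled with that sample and incubated with 200 nmole of a random double-stranded 16-mer DNA library in Tris/NaCl/DTT/glycerol buffer at room temperature for 30 min. Washing, 0.1% formaldehyde crosslinking, proximity ligation, PCR and Illumina NextSeq500 sequencing followed.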

The target of assay [2] is T2, ETV3L (Homo sapiens, UniProt Q6ZN32 1-361).
T2 sequence: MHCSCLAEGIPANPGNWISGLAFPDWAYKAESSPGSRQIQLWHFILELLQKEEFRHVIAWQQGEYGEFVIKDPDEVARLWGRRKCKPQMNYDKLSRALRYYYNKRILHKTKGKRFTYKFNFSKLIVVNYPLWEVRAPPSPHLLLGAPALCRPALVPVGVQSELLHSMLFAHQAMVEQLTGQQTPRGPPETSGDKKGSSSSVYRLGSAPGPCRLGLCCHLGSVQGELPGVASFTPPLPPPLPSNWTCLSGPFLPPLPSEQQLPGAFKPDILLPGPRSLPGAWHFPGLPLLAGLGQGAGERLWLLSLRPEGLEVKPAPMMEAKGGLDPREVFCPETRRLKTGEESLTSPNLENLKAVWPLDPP
The gist of the method:
as §1

In assay [3] the target is T3, ETS2 (Homo sapiens, UniProt P15036 1-469).
T3 sequence: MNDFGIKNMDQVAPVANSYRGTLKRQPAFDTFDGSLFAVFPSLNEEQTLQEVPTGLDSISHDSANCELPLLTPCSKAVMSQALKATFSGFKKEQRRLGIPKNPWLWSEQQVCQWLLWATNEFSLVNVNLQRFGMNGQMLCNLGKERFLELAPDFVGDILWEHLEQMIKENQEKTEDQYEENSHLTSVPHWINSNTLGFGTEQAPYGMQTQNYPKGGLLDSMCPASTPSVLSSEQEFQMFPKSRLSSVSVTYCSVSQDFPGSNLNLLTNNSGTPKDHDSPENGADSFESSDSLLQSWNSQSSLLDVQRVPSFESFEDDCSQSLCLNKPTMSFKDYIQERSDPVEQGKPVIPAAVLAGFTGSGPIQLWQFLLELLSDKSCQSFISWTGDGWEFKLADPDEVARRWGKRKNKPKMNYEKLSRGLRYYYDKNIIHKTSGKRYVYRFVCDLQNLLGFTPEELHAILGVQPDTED
The essentials:
as §1

Assay [4] has as its target T4, SPDEF (Homo sapiens, UniProt O95238 1-335).
T4 sequence: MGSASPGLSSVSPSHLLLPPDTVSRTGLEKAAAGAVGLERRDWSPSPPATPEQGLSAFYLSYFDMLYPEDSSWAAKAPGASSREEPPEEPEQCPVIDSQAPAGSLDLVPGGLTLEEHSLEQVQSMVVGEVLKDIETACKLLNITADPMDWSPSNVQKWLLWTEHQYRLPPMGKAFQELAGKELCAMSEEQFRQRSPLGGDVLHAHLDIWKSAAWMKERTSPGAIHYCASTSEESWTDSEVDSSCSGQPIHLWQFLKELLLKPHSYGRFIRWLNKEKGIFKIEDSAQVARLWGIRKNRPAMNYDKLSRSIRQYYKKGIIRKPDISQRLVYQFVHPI
The essentials:
as §1

The target of assay [5] is T5, ETV7 (Homo sapiens, UniProt Q9Y603 1-341).
T5 sequence: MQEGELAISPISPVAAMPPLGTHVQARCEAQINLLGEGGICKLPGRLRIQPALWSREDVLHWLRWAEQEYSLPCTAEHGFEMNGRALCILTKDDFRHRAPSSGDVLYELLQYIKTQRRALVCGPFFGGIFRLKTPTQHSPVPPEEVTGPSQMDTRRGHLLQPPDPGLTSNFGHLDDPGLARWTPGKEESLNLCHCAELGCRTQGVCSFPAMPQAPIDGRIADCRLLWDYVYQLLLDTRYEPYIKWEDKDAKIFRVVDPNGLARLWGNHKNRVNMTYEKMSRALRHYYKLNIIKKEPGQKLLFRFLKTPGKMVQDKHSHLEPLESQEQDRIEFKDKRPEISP
The gist of the method: as §1

The target in assay [6] is T6, ELF5 (Homo sapiens, UniProt Q9UKW6-2 1-255).
T6 sequence: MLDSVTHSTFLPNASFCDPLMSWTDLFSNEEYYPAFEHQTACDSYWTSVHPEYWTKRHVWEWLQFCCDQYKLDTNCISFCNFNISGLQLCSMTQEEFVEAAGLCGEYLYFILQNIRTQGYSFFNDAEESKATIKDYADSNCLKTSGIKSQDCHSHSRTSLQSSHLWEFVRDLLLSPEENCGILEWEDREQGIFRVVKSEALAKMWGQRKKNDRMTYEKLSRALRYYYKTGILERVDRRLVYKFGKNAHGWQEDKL
The essentials:
as §1

In assay [7] the target is T7, ETV3 (Homo sapiens, UniProt P41162-2 1-143).
T7 sequence: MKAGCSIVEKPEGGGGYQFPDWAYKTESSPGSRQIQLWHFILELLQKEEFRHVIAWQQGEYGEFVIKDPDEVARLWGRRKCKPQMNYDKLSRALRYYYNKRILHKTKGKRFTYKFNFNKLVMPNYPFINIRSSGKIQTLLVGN
The gist of the method:
as §1

The target in assay [8] is ETV6 (Homo sapiens, UniProt P41212 1-452). The gist of the method: as §1
Chain of ETV6 (P41212 whole entry): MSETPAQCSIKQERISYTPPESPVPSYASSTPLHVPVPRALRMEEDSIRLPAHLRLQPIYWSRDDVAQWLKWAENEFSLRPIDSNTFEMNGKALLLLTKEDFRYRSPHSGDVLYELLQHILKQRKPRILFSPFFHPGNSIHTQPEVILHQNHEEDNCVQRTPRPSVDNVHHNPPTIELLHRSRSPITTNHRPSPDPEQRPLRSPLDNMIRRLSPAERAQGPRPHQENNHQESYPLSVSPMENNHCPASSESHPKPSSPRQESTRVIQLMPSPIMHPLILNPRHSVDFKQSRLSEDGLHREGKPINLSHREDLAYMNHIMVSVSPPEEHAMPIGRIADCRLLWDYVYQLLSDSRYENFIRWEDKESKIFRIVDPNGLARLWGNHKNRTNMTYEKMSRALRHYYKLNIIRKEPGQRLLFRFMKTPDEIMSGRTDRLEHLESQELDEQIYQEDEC

As to AATAAC, the binding signal is 1.33 fold enrichment (6-mer frequency, TF over GST control) in assay [1]; 1.22 fold enrichment (6-mer frequency, TF over GST control) in assay [2]; 1.27 fold enrichment (6-mer frequency, TF over GST control) in assay [3]; 1.21 fold enrichment (6-mer frequency, TF over GST control) in assay [4]; 1.25 fold enrichment (6-mer frequency, TF over GST control) in assay [5]; 1.31 fold enrichment (6-mer frequency, TF over GST control) in assay [6]. The binding signal is 1.23 fold enrichment (6-mer frequency, TF over GST control) in assay [7] and 1.36 fold enrichment (6-mer frequency, TF over GST control) in assay [8].

Regarding TGAATG, the binding signal is 1.14 fold enrichment (6-mer frequency, TF over GST control) in assay [1]; 1.2 fold enrichment (6-mer frequency, TF over GST control) in assay [2]; 1.25 fold enrichment (6-mer frequency, TF over GST control) in assay [3]; 1.28 fold enrichment (6-mer frequency, TF over GST control) in assay [4]; 1.21 fold enrichment (6-mer frequency, TF over GST control) in assay [5]; 1.21 fold enrichment (6-mer frequency, TF over GST control) in assay [6]. Moreover, the binding signal in assay [7] is 1.2 fold enrichment (6-mer frequency, TF over GST control); in assay [8], 1.22 fold enrichment (6-mer frequency, TF over GST control).

As to TGTACC, the binding signal in assay [1] was 1.17 fold enrichment (6-mer frequency, TF over GST control); in assay [2], 1.34 fold enrichment (6-mer frequency, TF over GST control); in assay [3], 1.38 fold enrichment (6-mer frequency, TF over GST control); in assay [4], 1.47 fold enrichment (6-mer frequency, TF over GST control); in assay [5], 1.26 fold enrichment (6-mer frequency, TF over GST control); in assay [6], 1.27 fold enrichment (6-mer frequency, TF over GST control). The binding signal was 1.35 fold enrichment (6-mer frequency, TF over GST control) in assay [7] and 1.28 fold enrichment (6-mer frequency, TF over GST control) in assay [8].

As for TATAGA, the binding signal was 1.06 fold enrichment (6-mer frequency, TF over GST control) in assay [1]; 1.18 fold enrichment (6-mer frequency, TF over GST control) in assay [2]; 1.04 fold enrichment (6-mer frequency, TF over GST control) in assay [3]; 1.14 fold enrichment (6-mer frequency, TF over GST control) in assay [4]; 1.08 fold enrichment (6-mer frequency, TF over GST control) in assay [5]; 1.09 fold enrichment (6-mer frequency, TF over GST control) in assay [6]. Also, the binding signal was 1.07 fold enrichment (6-mer frequency, TF over GST control) in assay [7] and 1.11 fold enrichment (6-mer frequency, TF over GST control) in assay [8].

For CCCCGC, the binding signal in assay [1] is 1.11 fold enrichment (6-mer frequency, TF over GST control); in assay [2], 1.23 fold enrichment (6-mer frequency, TF over GST control); in assay [3], 1.14 fold enrichment (6-mer frequency, TF over GST control); in assay [4], 1.06 fold enrichment (6-mer frequency, TF over GST control); in assay [5] it was 1.19 fold enrichment (6-mer frequency, TF over GST control); in assay [6], 1.07 fold enrichment (6-mer frequency, TF over GST control). Also, the binding signal in assay [7] was 1.14 fold enrichment (6-mer frequency, TF over GST control); in assay [8] it was 1.16 fold enrichment (6-mer frequency, TF over GST control).

Consider CACCTC, for which the binding signal in assay [1] is 1.21 fold enrichment (6-mer frequency, TF over GST control); in assay [2], 1.18 fold enrichment (6-mer frequency, TF over GST control); in assay [3], 1.06 fold enrichment (6-mer frequency, TF over GST control); in assay [4], 1.17 fold enrichment (6-mer frequency, TF over GST control); in assay [5], 1.17 fold enrichment (6-mer frequency, TF over GST control); in assay [6], 1.09 fold enrichment (6-mer frequency, TF over GST control). Also, the binding signal in assay [7] was 1.15 fold enrichment (6-mer frequency, TF over GST control); in assay [8] it was 1.14 fold enrichment (6-mer frequency, TF over GST control).

Take ACTGCG: the binding signal in assay [1] was 1.26 fold enrichment (6-mer frequency, TF over GST control); in assay [2] it was 1.26 fold enrichment (6-mer frequency, TF over GST control); in assay [3], 1.35 fold enrichment (6-mer frequency, TF over GST control); in assay [4] it was 1.24 fold enrichment (6-mer frequency, TF over GST control); in assay [5] it was 1.21 fold enrichment (6-mer frequency, TF over GST control); in assay [6], 1.25 fold enrichment (6-mer frequency, TF over GST control). Further, the binding signal is 1.25 fold enrichment (6-mer frequency, TF over GST control) in assay [7] and 1.18 fold enrichment (6-mer frequency, TF over GST control) in assay [8].

Source of the values: article PMC7862700, “An all-to-all approach to the identification of sequence-specific readers for epigenetic DNA modifications on cytosine”.
